From PubChem
ALR inh = human ALR oxidase inhibition via reduced H2O2. P55789. purified ALR, DTT oxidation, H2O2 HRP-luminol luminescence. inhibition, % (no concentration beside the values). 290,000 tested, 3.8% active;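 active = mean replicate inhibition above about 79%, with every replicate also reaching it, limit read from the data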
Target sequence (P55789 whole entry, looked up): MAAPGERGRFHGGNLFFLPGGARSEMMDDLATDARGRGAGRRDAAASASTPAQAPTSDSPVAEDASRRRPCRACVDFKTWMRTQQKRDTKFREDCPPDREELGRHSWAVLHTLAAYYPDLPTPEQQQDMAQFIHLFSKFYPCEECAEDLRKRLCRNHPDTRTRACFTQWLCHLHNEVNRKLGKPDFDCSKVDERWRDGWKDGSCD
Efflux pump mplx = inhibitors of Candida antifungal efflux pumps expressed in yeast | S. cerevisiae Candida pump triplex, Nile Red efflux | inhibition, % at 10 µM | 330,000 tested, 0.44% active;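 active = plate passing quality check with inhibition over a set limit, or well fluorescence over plate mean plus 4 SD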;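 also: Nile Red retained in pooled yeast measured as flow cytometry median fluorescence; 0% = buffer negative control and 100% = Enniatin B positive control; higher means more Nile Red kept so more efflux inhibition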
Mot1-301 SUMO = SUMOylation pathway inhibition by Mot1-301 growth rescue; AID 2716; 320,000 tested, 1% active; S. cerevisiae Mot1-301 growth rescue, ATP luminescence, 38.5C; percent above DMSO median, 100 means doubled; growth rescue, % at 18.8 µM;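 active = every valid replicate shows activation above 250% relative to neutral control wells; inactive = the rest, any valid replicate at or below 250%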;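 also: OY570 slx delta 5 strain wells were the positive control but not used for scaling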
VLA-4 inh = inhibition in a human VLA-4 binding assay; P13612; VLA-4 expressing cells, ligand binding flow cytometry; inhibition, % (about 7 µM as worked out from the volumes in the protocol); 330,000 tested, 0.2% active; AID 2557; in the data active = inhibition above about 50%
A1 inh = inhibitors of the anti-apoptotic protein A1, read as caspase activation | AID 2462 | 330,000 tested, 0.066% active | caspase activation, % (no concentration beside the values) | MEF A1-2A-BIM cells, Caspase-Glo 3/7 luminescence, 3 h; percent of clofoctol response, vehicle zero;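 active = over half of replicate activation scores above 10%, or exactly half above 10 with the replicate mean above 10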
AHR activator = human AHR activation; P35869; AHR-responsive luciferase reporter cells, luminescence; activation, % at 5 µM; 320,000 tested, 2.5% active; AID 2796; in the data active = activation above about 47%;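 also: 0% = vehicle wells and 100% = reference agonist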
Yeast cmpd fluor = compound fluorescence in yeast efflux pump counter-screen; S. cerevisiae AD/pABC3, flow cytometry; 1,700 tested, 4% active; shares compounds with Efflux pump mplx; fluorescence ratio to DMSO, % at 10 µM;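 active = fluorescence ratio to DMSO above its plate's cutoff, the plate mean ratio plus 5 SD, cut at about 210% in these data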;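 also: unstained yeast with no Nile Red so the signal is compound autofluorescence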
CaMdr1 efflux inh = Candida Mdr1 efflux pump inhibition | shares compounds with Efflux pump mplx | S. cerevisiae AD/CaMDR1, Nile Red efflux, flow cytometry | inhibition, % at 10 µM | 1,700 tested, 1% active | AID 588518; in the data active = inhibition above about 26%;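 also: 0% = DMSO vehicle and 100% = reference inhibitor; higher means more Nile Red retained so more efflux inhibition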
CaCdr2 efflux inh = Candida Cdr2 efflux pump inhibition. shares compounds with Efflux pump mplx. S. cerevisiae AD/CaCDR2, Nile Red retention, flow cytometry. Nile Red retention ratio vs DMSO, % at 10 µM. 1,700 tested, 4% active. AID 588520; in the data active = Nile Red retention ratio vs DMSO above about 190%;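 also: higher ratio means more blocking of Cdr2 efflux of the dye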
CaCdr1 efflux inh = inhibitors of Candida albicans Cdr1 efflux pump; shares compounds with Efflux pump mplx; S. cerevisiae AD/CaCDR1, Nile Red efflux, flow cytometry; inhibition, % at 10 µM; 1,700 tested, 1% active;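 active = inhibition above the screen-wide mean plus twice its standard deviation, cut at about 32% in these data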
Starred values were filed as active, the others as inactive; i = inactive; x = no result shown. In the library only some 7.2% were active in any assay of this set; here they are far more common.

SMILES	ALR inh	Efflux pump mplx	Mot1-301 SUMO	VLA-4 inh	A1 inh	AHR activator	Yeast cmpd fluor	CaMdr1 efflux inh	CaCdr2 efflux inh	CaCdr1 efflux inh
Cc1cc(C)c(OCC(=O)Nc2ccccc2N2CCOCC2)c(C)c1	-6.4	10.6*	-5.2	16.1	0.9	3.9	86.5	-0.2	110.3	0.1
CCOc1cccc(CN2CCC(Oc3ccc(C(=O)NCc4ccccn4)cc3)CC2)c1	-7.2	0.1	4.6	16.8	0.7	3.0	x	x	x	x
COc1ccc(NC(=O)C2OC3OC(C)(C)OC3C3OC(C)(C)OC23)cc1 (centres undefined)	-1.6	1.5*	-12.9	x	0.9	-2.8	101.2	0.1	120.1	0.1
COCCNC(=O)/C(C#N)=C/C(C)=C/c1ccccc1	-4.2	16.6*	-9.1	10.0	0.1	-4.9	98.9	-0.2	102.2	0.0
NC1=NC[C@@H](Cc2ccc(O)cc2)N1CCCCC1CCCCC1	-4.8	1.0*	56.9	-10.9	-0.3	0.2	111.1	-0.2	116.4	-0.1
COc1cc(OC)cc(-c2c(C#Cc3ccsc3)c3cc(-c4ccc(OC)nc4)ccc3n2C)c1	-1.2	0.7	-12.8	14.5	0.1	6.8	x	x	x	x
COCCCn1c(=S)[nH]c2ccc(N3CCOCC3)cc2c1=O	2.0	1.4*	-19.3	1.6	-1.0	17.5	119.6	0.3	116.6	0.1
N#Cc1c(NC(=O)/C=C/c2ccco2)sc2c1CCCC2	14.1	0.1	115.0	31.8	1.0	0.8	x	x	x	x
Cc1cccc(-c2nc3c(c(SCC(=O)N4CCOCC4)n2)COC(C)(C)C3)c1	-1.2	0.1	-13.2	1.7	0.0	-4.9	x	x	x	x
Cc1ccc(CN2CCSc3ccc(C(=O)NCc4ccco4)cc32)cc1	47.5	-0.2	6.4	7.7	0.8	4.1	x	x	x	x
O=C(/C=C/c1cccs1)N1CCC2(CC1)Oc1ccc(F)cc1C(=O)C21CC(c2ccccc2)=NO1 (centres undefined)	-4.5	0.6*	-9.1	-19.1	0.3	2.1	107.9	0.2	95.4	0.1
O=C(O)CCSc1nnc(SCC(=O)NCC(F)(F)F)s1	-20.0	0.1	x	1.5	1.2	-3.2	x	x	x	x
Cc1ccc(-c2cc(NC(=O)CCl)n(-c3ccccc3)n2)cc1	12.2	0.0	5.9	6.2	1.7	-4.2	x	x	x	x
Cc1cc(C)c(OCC(=O)Nc2nc(-c3ccccn3)cs2)c(C)c1	-8.5	0.6*	735.6	-10.2	0.2	7.5	100.0	0.0	100.1	0.0
C[C@@]12C(=O)Nc3cc(Cl)ccc3C(=O)N1[C@H]1c3cc(Br)ccc3OC[C@@H]1[C@@H]2c1ccccc1	-0.8	0.3	50.6	3.8	1.3	15.9	x	x	x	x
COc1ccc(-c2sc3cc(OC)c(OC)cc3c2C#CCO)cc1	x	-0.2	x	25.4	x	18.5	x	x	x	x
CCN(CC)S(=O)(=O)c1cccc(-c2nnc(SCC(=O)NC3CCCCCCC3)n2N)c1	-0.9	0.3	5.9	14.1	-0.3	0.1	x	x	x	x
COc1ccc(OCCCn2cc(/C=C3/C(=N)N4C=C(C)SC4=NC3=O)c3ccccc32)cc1	-0.5	0.1	-11.2	4.4	1.8	18.7	x	x	x	x
N#C/C(=N\Nc1ccc(Cl)cc1)C(=N)N1CCCCCC1	x	-0.1	-31.2	-13.6	-1.5	21.4	x	x	x	x
CSc1ccccc1C(=O)Nc1ccc(C)c(C)c1	-3.9	1.4*	234.0	3.8	-8.9	19.1	107.9	-0.3	114.4	0.3
Oc1ccc(Cl)cc1C1=NNC(c2cc(Br)cc3c2OCOC3)C1 (centres undefined)	-2.8	0.1	-33.6	-5.5	-0.2	30.4	x	x	x	x
C=CCn1c(-c2csc(-c3ccccc3)n2)n[nH]c1=S	14.2	0.0	30.1	6.5	-0.7	6.8	x	x	x	x
COc1ccc(C(CCN2CCOCC2)c2c(OC)cc(OC)c3c(-c4ccccc4)cc(=O)oc23)cc1 (centres undefined)	x	1.6*	x	x	x	x	95.0	-0.2	85.2	0.0
COc1ccc(-n2c(SCC(=O)N3CCCCC3)nc(O)cc2=O)cc1	15.4	0.3	-12.7	17.3	0.1	-0.8	x	x	x	x
COc1ccc2nc(C)cc(Sc3nc4ccccc4s3)c2c1	99.0*	1.0*	43.8	-96.1	0.4	9.5	88.8	-0.1	98.1	0.0
SMILES	ALR inh	Efflux pump mplx	Mot1-301 SUMO	VLA-4 inh	A1 inh	AHR activator	Yeast cmpd fluor	CaMdr1 efflux inh	CaCdr2 efflux inh	CaCdr1 efflux inh
Cc1cc(=O)[nH]c(SCC(=O)Nc2ccc3c(c2)CCC3)c1C#N	48.6	-0.2	81.2	-4.2	0.8	1.9	x	x	x	x
Cc1ccc(COc2ccsc2-c2n[nH]c(=S)n2C)cc1	5.4	0.0	-5.1	-45.3	-0.5	34.2	x	x	x	x
S=C(NCC1CC1)N/N=C/c1ccccc1Cl	15.6	0.0	7.8	6.2	0.5	5.0	x	x	x	x
COc1ccc2[nH]c(=O)c(CN(Cc3ccco3)Cc3nnnn3Cc3ccccc3)cc2c1	6.2	-0.1	-5.7	3.8	0.7	-0.2	x	x	x	x
Cc1ccc(C)c(OCCSc2nnc(C)c(=O)[nH]2)c1	14.1	0.0	-6.4	0.0	-0.4	-0.5	x	x	x	x
O=C(NC1CC1)C1CC(=O)N(c2ccccc2)C1 (centres undefined)	x	0.2	3.6	7.8	-0.4	-0.9	x	x	x	x
COc1ccc(Nc2nc(N)c(C(=O)c3ccc(F)cc3)s2)cc1	10.3	12.3*	19.8	i	0.5	11.4	97.8	0.0	96.0	0.0
CC(=O)c1c(N2CCN(C)CC2)[nH]c(-c2ccccc2)nc1=S	11.7	1.5*	-5.2	-12.0	1.0	1.8	103.4	-0.1	152.2	0.0
COc1cc(/C=C2/C(=O)N(c3ccc(Br)cc3)N=C2C)cc([N+](=O)[O-])c1O	-9.1	-0.1	7.6	3.2	0.2	7.1	x	x	x	x
CN(C)C(=O)c1ccc(NC(=O)c2ccc(-c3ccc(Cl)cc3)o2)cc1	-4.2	0.6*	241.0	10.5	0.4	7.8	108.3	-0.1	109.9	-0.1
Cc1ccccc1NC(=O)c1ccc(NC(=O)c2ccco2)cc1	-6.2	0.0	-12.6	-0.9	-0.9	-8.7	112.7	0.1	98.5	0.0
O=C(O)CC1c2ccccc2CCN1S(=O)(=O)c1cccs1 (centres undefined)	-2.4	2.2*	0.2	-255.2	1.2	-0.9	100.3	-0.2	105.1	-0.1
CCOc1ccc(/C(O)=C2/C(=O)C(=O)N(CCN(C)C)C2c2ccccc2)cc1Cl (centres undefined)	-9.1	8.9*	-2.8	6.3	0.4	4.0	102.6	0.0	96.5	0.0
Cc1[nH]c(C)c(S(=O)(=O)NCc2ccc(Cl)cc2)c1C(=O)N1CCCC1	-6.8	0.1	40.4	27.3	1.0	1.5	x	x	x	x
